Here are results for nine compounds from PubChem BioAssay (NCI).

Some test systems named below: SK-MEL-2 melanoma; EKVX NSCLC; SN12C renal; UO-31 renal; TK-10 renal; ACHN renal; CAKI-1 renal; CCRF-CEM leukemia; MOLT-4 leukemia; SR leukemia; OVCAR-8 ovarian; OVCAR-5 ovarian; OVCAR-4 ovarian; IGROV1 ovarian; OVCAR-3 ovarian; HS 578T breast; NCI/ADR-RES ovarian; A498 renal; RPMI-8226 leukemia; SK-OV-3 ovarian.
Holding throughout (assay): NCI-60 one-dose screen, 48 h (100 = growth as untreated, 0 = no growth, -100 = all killed)
Conditions in all cases: 10 µM unless noted

About 83,000 compounds went through this panel and 20% of them were active in at least one assay; those are over-represented in the sample as a whole.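 How to read the values: 0–100, growth inhibition (40 = 60% inhibited); 0, no net growth; -100 to 0, cell death (-40 = 40% of starting cells died; -100 = all dead).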 A number with no mark means an inactive call. Calls of active or inactive are those of the source. How the source made its calls: active means growth percent below 10; inactive means the rest.

As for `N=C(N)c1ccc(-c2ccc(-c3ccc(Cl)c(Cl)c3)o2)cc1`, the growth in the test with SK-MEL-2 melanoma is 102%; in the test on EKVX NSCLC it was 69.8%; in the test with SN12C renal it was -81% (active); in the test on UO-31 renal it was -69.1% (active); in the test with TK-10 renal, 76%; with ACHN renal, -70.7% (active). Also, the growth in the test on CAKI-1 renal is 53%; in the test with CCRF-CEM leukemia, -24.9% (active); in the test with MOLT-4 leukemia it was -31% (active); in the test with SR leukemia it was -14.5% (active); in the test on OVCAR-8 ovarian, 1.38% (active); in the test with OVCAR-5 ovarian it was 39.9%. The growth in the test with OVCAR-4 ovarian was -13.1% (active); in the test on IGROV1 ovarian, -64.6% (active); in the test with OVCAR-3 ovarian, -42.2% (active); with HS 578T breast, 70.9%; in the test with NCI/ADR-RES ovarian, 35.1%.
In the case of `O=c1[nH]nc(-c2ccc(Cl)cc2)cc1Cc1ccccc1`, the growth with SK-MEL-2 melanoma is 101%; in the test with EKVX NSCLC it was 86%; with SN12C renal, 103%; in the test with UO-31 renal, 61.7%; with TK-10 renal it was 109%; with ACHN renal, 92.7%. Further, the growth was 110% in the test on A498 renal; 81.6% in the test with CCRF-CEM leukemia; 79.6% in the test with MOLT-4 leukemia; 62.5% in the test with SR leukemia; 41.1% with RPMI-8226 leukemia; 94.1% in the test with OVCAR-5 ovarian. The growth in the test with OVCAR-4 ovarian was 95.1%; with SK-OV-3 ovarian it was 99.1%; in the test with IGROV1 ovarian, 40.9%; with OVCAR-3 ovarian it was 104%; in the test on HS 578T breast, 103%; in the test with NCI/ADR-RES ovarian, 98.4%.
Regarding `O=C(NC(=S)Nc1ccc(-c2nc3ccccc3[nH]2)cc1)c1ccc2ccccc2c1`, the growth with SK-MEL-2 melanoma is 98.2%; in the test with EKVX NSCLC, 58.2%; in the test with SN12C renal it was 15.9%; in the test with UO-31 renal it was -84.4% (active); with TK-10 renal, -16.5% (active); in the test on ACHN renal it was -0.473% (active). Also, the growth with CAKI-1 renal is 24.5%; in the test with CCRF-CEM leukemia it was 49.6%; in the test on MOLT-4 leukemia, 59%; in the test with RPMI-8226 leukemia it was -6.21% (active); in the test with OVCAR-8 ovarian it was 28.8%; with OVCAR-5 ovarian, 56.5%. Moreover, the growth with OVCAR-4 ovarian was -18.7% (active); in the test on IGROV1 ovarian, 52.2%; in the test with OVCAR-3 ovarian, -45.2% (active); with HS 578T breast, 11.3%; with NCI/ADR-RES ovarian, 28.8%.
As for `CN1C(=O)CCC(N2C(=O)c3cccc(NCCOCCOCCNC(=O)c4cc5c(o4)C(=O)c4ccccc4C5=O)c3C2=O)C1=O` (stereo unspecified), the growth was 6.39% (active) in the test on SK-MEL-2 melanoma; 9.9% (active) in the test with EKVX NSCLC; -86.2% (active) with SN12C renal; -52.6% (active) with UO-31 renal; 32.4% in the test on TK-10 renal; 8.82% (active) in the test with ACHN renal. Besides, the growth in the test on CAKI-1 renal is -0.721% (active); with CCRF-CEM leukemia it was 18.4%; with MOLT-4 leukemia it was 11.1%; in the test with SR leukemia, 7.99% (active); in the test on OVCAR-8 ovarian, 2.72% (active); in the test with OVCAR-5 ovarian, -85.5% (active). Moreover, the growth in the test on OVCAR-4 ovarian is -95.3% (active); with IGROV1 ovarian, -20.1% (active); in the test on OVCAR-3 ovarian, -44.7% (active); in the test on HS 578T breast it was -22.8% (active); with NCI/ADR-RES ovarian, 45.1%.
With `N=C(N)c1ccc(-c2ccc(-c3ccc(Cl)cc3Cl)o2)nc1`, the growth is 103% in the test with SK-MEL-2 melanoma; 95.4% in the test with EKVX NSCLC; -42.8% (active) in the test with SN12C renal; -16.1% (active) with UO-31 renal; 61% with TK-10 renal; 12.3% with ACHN renal. Also, the growth in the test on CAKI-1 renal was 53.8%; in the test with CCRF-CEM leukemia, -12.9% (active); in the test with MOLT-4 leukemia, 1.62% (active); in the test on OVCAR-8 ovarian, 1.36% (active); in the test with OVCAR-5 ovarian, 77.2%; with OVCAR-4 ovarian, 22.6%. For the same compound, the growth was 25.4% in the test with IGROV1 ovarian, -3.34% (active) in the test with OVCAR-3 ovarian, -15.2% (active) in the test with HS 578T breast and 71.6% in the test with NCI/ADR-RES ovarian.
Consider `COc1cc(-c2ccc(-c3ccc(C(=N)N)nc3)s2)cc(OC)c1OC`, for which the growth in the test on SK-MEL-2 melanoma is 89.3%; with EKVX NSCLC, 89.9%; in the test on SN12C renal, 66.6%; with UO-31 renal, 70.5%; in the test with TK-10 renal it was 102%; in the test with ACHN renal, 47.1%. Further, the growth in the test on CAKI-1 renal was 95.9%; with CCRF-CEM leukemia, 10.9%; with MOLT-4 leukemia, 23.8%; with SR leukemia, 6.31% (active); in the test with OVCAR-8 ovarian, 57.2%; with OVCAR-5 ovarian, 81%. Also, the growth with OVCAR-4 ovarian was 60.9%; in the test on OVCAR-3 ovarian, -41.9% (active); in the test with HS 578T breast it was 64.4%; in the test on NCI/ADR-RES ovarian it was 78.6%.
As for `Cc1[nH]c(-c2nc3ccccc3[nH]2)c(C)c1C(=O)N1CCOCC1`, the growth with SK-MEL-2 melanoma was 99.6%; in the test on EKVX NSCLC, 91.2%; in the test with SN12C renal, 86.8%; with UO-31 renal it was 82.2%; in the test with TK-10 renal it was 106%; in the test with ACHN renal, 98.3%. Moreover, the growth in the test with CAKI-1 renal was 101%; in the test with CCRF-CEM leukemia, 112%; in the test with MOLT-4 leukemia, 105%; in the test on SR leukemia, 98.6%; with OVCAR-8 ovarian, 106%; in the test with OVCAR-5 ovarian, 98%. Moreover, the growth in the test on OVCAR-4 ovarian is 99.8%; in the test on IGROV1 ovarian, 99.4%; with HS 578T breast, 90.4%; in the test on NCI/ADR-RES ovarian, 101%.
For the compound `O=[N+]([O-])c1cccc(/C=C/c2ccccn2)c1`, the growth in the test with SK-MEL-2 melanoma is 117%; in the test on EKVX NSCLC it was 74.3%; in the test with SN12C renal, 84.3%; in the test on UO-31 renal, 69.4%; in the test on TK-10 renal, 104%; in the test with ACHN renal it was 72.1%. The growth in the test with CAKI-1 renal is 52.3%; in the test on CCRF-CEM leukemia, 65.5%; in the test on MOLT-4 leukemia it was 75.2%; in the test on RPMI-8226 leukemia, 51.7%; with OVCAR-8 ovarian, 86.2%; in the test on OVCAR-5 ovarian, 96.2%. Further, the growth in the test on OVCAR-4 ovarian is 70.5%; with SK-OV-3 ovarian, 94%; in the test on IGROV1 ovarian, 86.7%; in the test with OVCAR-3 ovarian, 59.4%; in the test on NCI/ADR-RES ovarian, 81.2%.
Consider `O=C1Nc2ccc(Cl)cc2/C1=N/N=C/c1c[nH]c2ccccc12`, for which the growth is 66.3% in the test on SK-MEL-2 melanoma; 22.6% in the test on EKVX NSCLC; 80.5% with SN12C renal; 40.9% in the test on UO-31 renal; 75.8% with TK-10 renal; 49.8% with ACHN renal. Moreover, the growth is 28.9% in the test on CAKI-1 renal; 85.7% in the test with CCRF-CEM leukemia; 92.1% in the test with MOLT-4 leukemia; 75.2% with SR leukemia; 76% with OVCAR-8 ovarian; 89.8% in the test with OVCAR-5 ovarian. Besides, the growth in the test with OVCAR-4 ovarian is 67.8%; in the test with IGROV1 ovarian, 42.7%; in the test with OVCAR-3 ovarian it was 76.5%; in the test with HS 578T breast, 22%; in the test with NCI/ADR-RES ovarian, 98.1%.
